Active and inactive are the calls of the source. Entries that show only a call come without a potency. The call rests on the fitted dose curve.
Target: Gonadotropin-releasing hormone receptor (Homo sapiens) (UniProt P30968)
Experiment: Human gonadotropin-releasing hormone receptor (GnRHR) small molecule agonists, calcium flux assay in GnRHR-HEK293 cells (AID 1920063); further: nearly all actives have a fitted effect of over 35% in size
Outline: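 HEK293 cells stably expressing human GnRHR were dye-loaded for 1 h at 37 C. Compound was added in agonist mode and fluorescence (Ex/Em 480/540) recorded kinetically for 3 min. Fifteen concentrations, triplicates.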

Chain of Gonadotropin-releasing hormone receptor (Homo sapiens) (P30968 whole entry, looked up): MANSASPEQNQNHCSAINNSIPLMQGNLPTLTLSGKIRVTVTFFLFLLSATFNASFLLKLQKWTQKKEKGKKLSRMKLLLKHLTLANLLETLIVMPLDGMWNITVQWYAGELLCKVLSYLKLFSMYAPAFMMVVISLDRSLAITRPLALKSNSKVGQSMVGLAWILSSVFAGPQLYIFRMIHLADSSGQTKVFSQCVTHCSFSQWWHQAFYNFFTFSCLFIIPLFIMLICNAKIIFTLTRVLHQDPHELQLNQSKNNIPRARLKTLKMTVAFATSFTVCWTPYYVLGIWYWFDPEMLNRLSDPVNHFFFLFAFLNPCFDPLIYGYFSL

## O=C1CCCCCCCCCCCCCCO1
  Potency: inactive

## COC(C(=O)O)c1ccccc1 (stereo not given)
  Potency: inactive

## CC(C)CCCCCCN
  Potency: inactive

## C=C(C)C(=O)OC
  Potency: inactive

## CCCC(=O)OCC
  Potency: inactive

## COc1nc(N)nc2c1ncn2[C@@H]1O[C@H](CO)[C@@H](O)[C@@H]1O
  Potency: inactive

## CN1CCN(C)CC1
  Potency: inactive

## CC(=O)c1ccc(OCC(=O)N2CCCCC2)cc1
  Potency: inactive

## O=C(c1ccccc1)C1CCCCC1
  Potency: inactive

## N#CCCCC(C#N)CCC#N (stereo not given)
  Potency: inactive

## Cc1c(Nc2ncccc2C(=O)O)cccc1C(F)(F)F
  Potency: inactive

## COC(C)(C)CC(C)=O
  Potency: inactive

## CC1=CCC(C(C)C)C=C1 (stereo not given)
  Potency: inactive

## CC(C)Cc1ccc(CC(=O)O)cc1
  Potency: inactive

## COc1ccnc2c1CCCCC2S(=O)c1nc2ccccc2[nH]1 (stereo not given)
  Potency: inactive

## CCCCCCCCCCCCCCCBr
  Potency: inactive

## CCCCCC(CO)CCC (stereo not given)
  Potency: inactive

## Sc1nc(S)nc(S)n1
  Potency: inactive

## Cc1ccc([N+](=O)[O-])cc1Cl
  Potency: inactive

## Oc1ccccc1-c1nnco1
  Potency: inactive

## CCCCCC
  Potency: inactive

## C=Cc1ccc(OC(C)=O)cc1
  Potency: inactive

## CCCCOC(=O)CO
  Potency: inactive

## Cc1c(C(=O)O)cccc1[N+](=O)[O-]
  Potency: inactive

## Cc1ccc2ccc(Cl)cc2n1
  Potency: inactive

Reference: PubChem BioAssay (Tox21)
